Bioassay records deposited in PubChem BioAssay by National Center for Advancing Translational Sciences (NCATS).
Shown are actives, neighbours in structure and some others; about 0.39% of the full set was active somewhere.
PTAP TSG101 blk = blocks PTAP/TSG101 interaction to inhibit HIV-1 budding. Q99816. Fluorescence polarization, FITC-PTAP peptide / Tsg101 binding. Potency, µM (series often up to 115 µM), for the others: top-dose activity change, negative = inhibition, hits mostly inhibitors. 340,000 tested, under 10 active. AID 493005; active means well fitted inhibition curve with a large enough effect in the main read-out, with a control signal flat, not every such curve was filed as active; inconclusive means small, poorly fitted or top-dose-only effect, or effect the other way, or a change in a side signal; inactive means no such curve, though single readings can be large or run the other way; further: potency means the concentration at half of the fitted maximal effect; % of control where 0% means no effect
Target sequence (Q99816 whole entry, looked up): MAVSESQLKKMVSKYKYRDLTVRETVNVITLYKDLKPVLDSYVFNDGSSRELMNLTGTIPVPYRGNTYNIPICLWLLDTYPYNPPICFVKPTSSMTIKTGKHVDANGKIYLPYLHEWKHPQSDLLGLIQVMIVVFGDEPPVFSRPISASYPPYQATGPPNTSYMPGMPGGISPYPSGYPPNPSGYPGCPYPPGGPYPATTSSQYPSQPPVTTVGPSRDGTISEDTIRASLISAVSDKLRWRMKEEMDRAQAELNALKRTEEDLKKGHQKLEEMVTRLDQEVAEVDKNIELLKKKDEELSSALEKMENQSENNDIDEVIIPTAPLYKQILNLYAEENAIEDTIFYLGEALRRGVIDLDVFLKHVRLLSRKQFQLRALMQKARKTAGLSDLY
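FP read-out: FITC-PTAP peptide, 50 nM final, binding Tsg101 binding domain, 10 uM final; 20 min, r.t.; 10 mM HEPES pH 7.5, 0.15 M NaCl, 0.01% Tween 20, 3 mM EDTA, 0.1 mM TCEP.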
A-T KAP1 phos = potential ataxia-telangiectasia treatments restoring KAP-1 phosphorylation. F2112 A-T fibroblasts, KAP-1 phosphorylation AlphaLISA; neocarzinostatin DNA damage 30 min before lysis. Potency, µM (titrated, usually from 57.5 µM), for the others: at the highest dose activation, most hits filed as activators. actives 0.19% (n = 320,000); further: potency means the concentration at half of the fitted maximal effect; % of control where 0% means no effect; nearly all actives have a fitted effect of over 45% in size
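hTERT-immortalized A-T patient fibroblasts (F2112), 500 cells/well in OPTI-MEM, 1% FBS, got compounds for 60 min, then NCS for 30 min at 37C. Lysates were then assayed for phospho-KAP-1 by AlphaLISA (anti-pKAP1 donor, anti-KAP1 acceptor beads), 6 hr at 25C.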
Pin1 inh = human Pin1 inhibition. Pin1 FP peptide displacement, HiFluor488, 10 min. Potency, µM (titrated, usually from 115 µM), for the others: top-dose activity, negative = inhibition, actives largely listed as inhibitors. actives 0.009% (n = 390,000). AID 504891; active means well fitted inhibition curve with a large enough effect in the polarisation, with a control signal flat, not every such curve was filed as active; inconclusive means small, poorly fitted or top-dose-only effect, or effect the other way, or a change in a side signal; inactive means no such curve, though single readings can be large or run the other way; the % refers to the polarisation; further: potency means the concentration at half of the fitted maximal effect; on the % scale 0 is the no-effect control and ±100 the full control effect
Target sequence (Q13526 whole entry, looked up): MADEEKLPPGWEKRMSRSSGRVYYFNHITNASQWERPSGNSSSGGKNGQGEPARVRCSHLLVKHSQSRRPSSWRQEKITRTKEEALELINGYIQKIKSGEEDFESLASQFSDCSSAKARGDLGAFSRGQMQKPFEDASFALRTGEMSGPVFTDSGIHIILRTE
PKM2 activator = PKM2 (human) enzyme activation; P14618; purified PKM2, Kinase-Glo ATP luminescence, activation; response scale: 0% is enzyme alone, no compound; Potency, µM (doses to about 57.5 µM), for the others: at the top dose activation, actives largely listed as activators; actives 0.34% (n = 260,000); further: potency means the concentration at half of the fitted maximal effect; on the % scale 0 is the no-effect control and ±100 the full control effect; nearly all actives have a fitted effect of over 55% in size
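Kinase-Glo luminescence reports ATP generated from ADP (0.1 mM) and PEP (0.5 mM) by purified hPK-M2 after 1 h at room temperature, pH 7.2 imidazole buffer; intermediate enzyme activity allows detecting inhibitors and activators.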
HeLa viability = reduces HeLa cell viability in PKM2 activator counter-screen; shares compounds with PKM2 activator; activity change, negative = cytotoxicity, % at 57.5 µM; 230 tested, under 10 active; HeLa viability, CellTiter-Glo ATP luminescence, 24 h; further: % of control where 0% means no effect
* marks the source's active call; other numbers are inactive results; u = inconclusive; x = no result shown; [ ] = dose if it differs, or a comment. Unless noted, the call rests on the fitted dose curve; in most records, active means well fitted curve in the direction sought with a large enough effect; inconclusive means small, poorly fitted or top-dose-only effect, or another doubt; inactive means no such curve, though single readings can be large; an effect the other way counts as inactive or inconclusive.

SMILES	PTAP TSG101 blk	A-T KAP1 phos	Pin1 inh	PKM2 activator	HeLa viability
O=S(=O)(c1ccc2c(c1)OCCO2)N1CCN(S(=O)(=O)c2ccccn2)CC1	-7.4%	-0.6%	11.2%	x	-12.2
O=C(NCc1ccc(F)cc1)n1cc(P(=S)(c2ccccc2)c2ccccc2)c2ccccc21	x	x	1.0%	x	x
Cc1ccc(CSc2nn3c(=O)c(C)nnc3s2)cc1	-1.9%	1.8%	-9.1%	28.2%	x
O=S(=O)(c1c(F)cccc1F)N1CCN(S(=O)(=O)c2c(F)cccc2F)CC1	x	x	5.3%	x	-17.5
Cn1c2cc([N+](=O)[O-])sc2c2cnn(Cc3ccccc3F)c(=O)c21	x	-2.1%	x	x	14.7
Cc1ccc(-c2nc3ccccn3c2Nc2ccccc2)o1	0.8%	-2.7%	1.4%	2.24µM*	-4.8
C=CC1CN2CCC1CC2[C@@H](O)c1ccnc2ccc(OC)cc12 (stereo partly drawn)	x	x	-0.7%	x	x
COc1cc(NC(=O)CSc2nnc3c(n2)[nH]c2ccc(S(=O)(=O)NC(C)C)cc23)cc(OC)c1OC	-5.2%	3.3%	4.3%	0.794µM*	-17.5
Cc1cccc(-c2n[nH]c(=S)n2-c2ccccc2)c1[N+](=O)[O-]	-2.4%	-2.7%	-9.1%	u	x
CC(=O)Nc1ccccc1OC1=N[S+](=O)([O-])c2ccccc21	x	x	0.9%	x	x
O=S(=O)(c1ccc2c(c1)OCCO2)N1CCN(Cc2ccccc2)CC1	-6.4%	0.3%	1.4%	6.8%	x
COc1ccc(CN(Cc2ccccc2)S(=O)(=O)c2ccccc2)cc1COc1ccc(NC(C)=O)cc1	x	x	2.9%	x	x
CCn1cnc2c(Nc3ccc(CCC(=O)N=C(N)N)cc3)nc(C#N)nc21	x	x	6.7%	x	x
S=c1[nH]nc(COc2ccccc2)n1/N=C/c1cccc(Cl)c1Cl	-1.3%	-5.0%	-1.3%	x	x
O=S1(=O)N=C(Oc2ccccc2-c2ccccc2)c2ccccc21	x	x	-5.6%	x	x
Cn1c2cc(Br)sc2c2cnn(Cc3c(F)cccc3F)c(=O)c21	x	10.6%	x	x	x
CC(O)c1cc2c(s1)c1cnn(Cc3ccccc3F)c(=O)c1n2C (stereo not drawn)	-4.9%	-0.2%	2.1%	x	-11.5
O=S(=O)(c1ccccc1)N1CCN(c2nc(C3CC3)nc3ccccc23)CC1	x	x	-17.2%	x	x
O=C(CSc1ccc2ccccc2c1)NCCc1ccc(O)c(O)c1	0.5%	2.2%	0.4%	2.82µM*	10.3
CC(C)c1cc2c(s1)c1cnn(Cc3ccccc3F)c(=O)c1n2C	x	x	u	x	u
Cc1ccc(NS(=O)(=O)c2ccc3oc(=O)ccc3c2)cc1Cl	-5.0%	6.4%	-1.2%	1µM*	-3.6
CCCCNc1c(-c2ccc(-c3cccc(Cl)c3)cc2)nc2ccccn12	-0.9%	u	3.7%	x	x
Cc1ccc(NS(=O)(=O)c2ccc(-c3ccccc3)cc2)cc1C	x	x	-11.8%	x	x
COc1cccc(C2c3c(ncn(-c4cccc(Cl)c4)c3=N)Oc3ccc4ccccc4c32)c1 (stereo not drawn)	x	x	40.1%	x	x
COc1ccc(-c2ccc3ncnc(NCc4cccs4)c3c2)cc1	x	x	3.2%	x	x
SMILES	PTAP TSG101 blk	A-T KAP1 phos	Pin1 inh	PKM2 activator	HeLa viability
COc1ccc(S(=O)(=O)NCC2CCCN(C(=O)c3ccccc3)C2)cc1 (stereo not drawn)	-1.9%	1.0%	-5.0%	2.51µM*	3.2
Nc1cc(C(F)(F)F)ccc1S(=O)(=O)Nc1cccc2c1NCCC2	x	x	-8.1%	x	x
Cn1c2cc(Br)sc2c2cnn(Cc3c(F)cccc3Cl)c(=O)c21	-2.7%	4.3%	-5.8%	x	x
Cc1cc2c(s1)c1cnn(Cc3ccc(-c4ccccc4)cc3)c(=O)c1n2C	x	x	-6.3%	x	-0.9
O=S(=O)(c1ccc2c(c1)OCCO2)N1CCN(c2nc3ccccc3s2)CC1	-8.6%	7.3%	14.6%	3.98µM*	-8.8
O=[S+]([O-])(c1ccc2nsnc2c1)N1CCN([S+](=O)([O-])c2c(F)cccc2F)CC1	x	x	-0.9%	x	x
Cn1c2cc(C#N)sc2c2cnn(Cc3ccccc3F)c(=O)c21	x	x	0.5%	x	-5.3
Cc1cccc(NS(=O)(=O)c2cc3c(cc2C)n(C)c(=O)c(=O)n3C)c1	0.3%	-4.5%	0.9%	0.398µM*	-25.1
COc1cccc(CNC(=O)CCC2CCCN(C(=O)c3cc(C)on3)C2)c1 (stereo not drawn)	-2.8%	7.2%	1.1%	5.9%	x
CCNS(=O)(=O)c1ccc(NC(=O)c2ccc(Cn3cc(Br)cn3)o2)cc1	1.0%	1.0%	-1.5%	5.01µM*	0.0
COc1ccc(S(=O)(=O)Nc2nc3c(s2)CCCC3)cc1	-7.5%	-2.5%	-1.0%	5.01µM*	-26.6
O=C(Cn1cc(CNC(=O)c2ccccc2)nn1)Nc1cc(C(F)(F)F)ccc1Cl	x	x	-1.7%	x	x
Cc1cc2c(s1)c1cnn(Cc3ccc(Cl)cc3)c(=O)c1n2C	x	x	41.7%	x	-16.7
CN(c1ccccc1)S(=O)(=O)c1cccc(C(=O)NCCc2ccc(O)c(O)c2)c1	1.5%	-13.2%	-0.7%	1.41µM*	-21.7
COc1ccc(S(=O)(=O)N2CCC(C(=O)NCc3cccc(OC)c3)CC2)cc1	-5.6%	-8.8%	-3.8%	1.58µM*	0.0
O=S(=O)(c1ccc2c(c1)OCCO2)N1CCN(S(=O)(=O)c2ccc3c(c2)OCCO3)CC1	x	6.3%	5.3%	x	5.5
Cn1c2cc(B(O)O)sc2c2cnn(Cc3c(F)cccc3Cl)c(=O)c21	x	-9.8%	x	x	x
O=C(N=C1N=C2C=CC=CN2Cc2ccccc21)c1ccc(S(=O)(=O)N2CCCC2)cc1	0.8%	29.8%	-2.1%	-27.0%	x
O=S(=O)(c1cccc(F)c1)N1CCN(S(=O)(=O)c2ccc3c(c2)OCCO3)CC1	x	x	-12.2%	x	11.5
COC(=O)c1cc2c(s1)c1cnn(Cc3ccccc3F)c(=O)c1n2C	x	7.0%	x	x	1.7[23.3 µM]
COc1cccc(CNC(=O)CCC2CCCN(C(=O)c3cc(C4CC4)[nH]n3)C2)c1 (stereo not drawn)	0.3%	-7.4%	-3.1%	3.55µM*	-4.4
CCCCn1c(SCn2nnc3ccccc3c2=O)nc2cc(S(N)(=O)=O)ccc21	-6.6%	0.3%	12.9%	6.2%	x
CCNc1nc(NCC)nc(Oc2ccc(N)cc2)n1	-1.7%	1.9%	-3.2%	2.51µM*	-2.4
CC(=O)Nc1cc(S(=O)(=O)Nc2cccc(C)c2)c(C)cc1C	0.8%	-2.2%	-4.1%	2.0%	x
CCCCS(=O)(=O)N1C2=NC(C(=O)OC)=C(C(=O)OC)[C@@H]3Nc4ccccc4[C@]23C[C@H]1C(=O)OC	x	x	x	-2.1%[11.5 µM]	x
SMILES	PTAP TSG101 blk	A-T KAP1 phos	Pin1 inh	PKM2 activator	HeLa viability
Cc1cc(C)n(-c2nnc(Cl)c3ccccc23)n1	-6.0%	-5.4%	4.9%	-1.1%	x
COc1ccc(C(=O)/C=C/C(=O)N(CC(=O)NC2CCCCC2)Cc2ccccc2)c(O)c1	-0.7%	x	10.5%	3.55µM*	u
COc1ccc(C2=Nn3c(nnc3-c3cccc(OC)c3OC)SC2)c(OC)c1	x	x	-6.9%	x	x
Cn1c2ccsc2c2cnn(Cc3ccccc3F)c(=O)c21	x	x	-6.9%	x	15.4
CN(c1ccccc1)c1ccc(CNc2nn3c(=O)c4ccccc4nc3s2)cc1	x	x	-1.1%	x	x
O=S(=O)(NCCNc1nc(-c2ccco2)nc2ccccc12)c1ccccc1	x	x	0.3%	x	x
